# Whole data set: some 2,900 compounds, median “NF-kB SEAP reporter activity, fold change vs agonist alone” near 0.99, cut for the highest 2% near 2.6. This is one part of a sample in which the highest values are shown more often than they occur.
# What was measured:
# [1] = tested on: RAW-Dual; experiment: NF-kB SEAP reporter activity, fold change vs agonist alone; cytotoxicity flag (confluency mask): cytotoxic (confluency <70% of control); higher = enhanced NF-kB activity
# Summary of the method: (§1)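 After 50 nL of library stock was delivered by pin tool to RAW-Dual macrophages (50,000 cells/well, DMEM, 384-well plates), a PRR agonist was added 1 h later and the plates were kept at 37 °C, 5% CO2. Twenty hours later, IRF was read from supernatant by QuantiLuc luminescence and NF-κB by QuantiBlue absorbance at 620 nm. Reporter activity is stated as fold change over agonist-alone wells. Wells with IncuCyte confluency under 70% of agonist controls in both mask sets were counted as cytotoxic.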
# [2] = tested on: RAW-Dual; experiment: NF-kB SEAP reporter activity, fold change vs agonist alone; higher = enhanced NF-kB activity; settings: library stock concentration (final ~1000-fold dilution): 10 mM
# Summary of the method: as §1
# [3] = tested on: RAW-Dual; experiment: NF-kB SEAP reporter activity, fold change vs agonist alone; cytotoxicity flag (confluency mask): not cytotoxic; higher = enhanced NF-kB activity
# Summary of the method: as §1
# [4] = agonist: ODN 1826 (TLR9) 0.5 ug/mL
# [5] = agonist: Pam2CSK4 (TLR2/6) 0.1 ug/mL
# [6] = agonist: Pam3CSK4 (TLR2/1) 0.1 ug/mL
# [7] = cytotoxicity flag (confluency mask): not cytotoxic, agonist: Imiquimod (TLR7) […]
# [8] = cytotoxicity flag (confluency mask): not cytotoxic, agonist: MPLA (TLR4) […]
smiles,measurement,setting,value
CCS(=O)(=O)Nc1ccc(Oc2ccc(F)cc2F)c(-c2cn(C)c(=O)c3[nH]ccc23)c1 (library stock concentration (final ~1000-fold dilution): 10 mM),NF-kB SEAP reporter activity,[1]; agonist: LPS (TLR4) 0.1 ug/mL,3.19
same,NF-kB SEAP reporter activity,[1]; [4],2.18
same,NF-kB SEAP reporter activity,[1]; [5],0.424
same,NF-kB SEAP reporter activity,[1]; [6],1.13
CC1OC(OC2C(CO)OC(OCC3OC(OC(=O)[C@]45CC[C@@H](C)[C@H](C)[C@H]4C4=CCC6[C@@]7(C)C[C@@H](O)[C@@H](O)[C@@](C)(CO)C7CC[C@@]6(C)[C@]4(C)CC5)C(O)C(O)C3O)C(O)C2O)C(O)C(O)C1O (some centres undefined),NF-kB SEAP reporter activity,[2]; [7],0.975
same,NF-kB SEAP reporter activity,[2]; [8],1.12
CC1OC(OC2C(CO)OC(OCC3OC(OC(=O)[C@]45CC[C@@H](C)[C@H](C)[C@H]4C4=CCC6[C@@]7(C)C[C@@H](O)[C@@H](O)[C@@](C)(CO)C7CC[C@@]6(C)[C@]4(C)CC5)C(O)C(O)C3O)C(O)C2O)C(O)C(O)C1O (some centres undefined) (library stock concentration (final ~1000-fold dilution): 10 mM),NF-kB SEAP reporter activity,[3]; agonist: LPS (TLR4) 0.1 ug/mL,1.08
same,NF-kB SEAP reporter activity,[3]; [4],0.915
same,NF-kB SEAP reporter activity,[3]; [5],1.06
same,NF-kB SEAP reporter activity,[3]; [6],1.1
Cc1c(CN2CCC(Nc3ncnc4sc(CC(F)(F)F)cc34)CC2)ccc2[nH]c(C#N)cc12,NF-kB SEAP reporter activity,[2]; [7],0.878
same,NF-kB SEAP reporter activity,[2]; [8],0.915
Cc1c(CN2CCC(Nc3ncnc4sc(CC(F)(F)F)cc34)CC2)ccc2[nH]c(C#N)cc12 (library stock concentration (final ~1000-fold dilution): 10 mM),NF-kB SEAP reporter activity,[3]; agonist: LPS (TLR4) 0.1 ug/mL,1.32
same,NF-kB SEAP reporter activity,[3]; [4],0.176
same,NF-kB SEAP reporter activity,[3]; [5],0.631
same,NF-kB SEAP reporter activity,[3]; [6],0.575
O=C(NC1=CC(=O)[C@H]2O[C@H]2[C@H]1O)c1ccccc1O (library stock concentration (final ~1000-fold dilution): 10 mM),NF-kB SEAP reporter activity,[3]; agonist: LPS (TLR4) 0.1 ug/mL,0.727
same,NF-kB SEAP reporter activity,[3]; [4],0.951
same,NF-kB SEAP reporter activity,[3]; [5],0.806
same,NF-kB SEAP reporter activity,[3]; [6],0.551
O=C(NC1=CC(=O)[C@H]2O[C@H]2[C@H]1O)c1ccccc1O,NF-kB SEAP reporter activity,[2]; [7],1
same,NF-kB SEAP reporter activity,[2]; [8],1.08
COc1cc(OC)c(C=CS(=O)(=O)Cc2ccc(OC)c(NCC(=O)O)c2)c(OC)c1,NF-kB SEAP reporter activity,[2]; [7],2.64
same,NF-kB SEAP reporter activity,[2]; [8],2.27
COc1ccc(CNC(=O)CCl)cc1OC (library stock concentration (final ~1000-fold dilution): 10 mM),NF-kB SEAP reporter activity,[3]; agonist: LPS (TLR4) 0.1 ug/mL,0.67
same,NF-kB SEAP reporter activity,[3]; [4],0.674
same,NF-kB SEAP reporter activity,[3]; [5],0.728
same,NF-kB SEAP reporter activity,[3]; [6],0.679
COc1ccc(CNC(=O)CCl)cc1OC,NF-kB SEAP reporter activity,[2]; [7],1.02
same,NF-kB SEAP reporter activity,[2]; [8],0.962
COc1cc(OC)c(C=CS(=O)(=O)Cc2ccc(OC)c(NCC(=O)O)c2)c(OC)c1 (library stock concentration (final ~1000-fold dilution): 10 mM),NF-kB SEAP reporter activity,[3]; agonist: LPS (TLR4) 0.1 ug/mL,4.24
same,NF-kB SEAP reporter activity,[3]; [4],3.24
same,NF-kB SEAP reporter activity,[3]; [5],2.21
same,NF-kB SEAP reporter activity,[3]; [6],2.56
CC(=O)C1CCC2C3CCC4=CC(=O)CCC4(C)C3CCC12C (centres undefined),NF-kB SEAP reporter activity,[2]; [7],0.441
same,NF-kB SEAP reporter activity,[2]; [8],1.06
CC(=O)C1CCC2C3CCC4=CC(=O)CCC4(C)C3CCC12C (centres undefined) (library stock concentration (final ~1000-fold dilution): 10 mM),NF-kB SEAP reporter activity,[3]; agonist: LPS (TLR4) 0.1 ug/mL,0.981
same,NF-kB SEAP reporter activity,[3]; [4],1.06
same,NF-kB SEAP reporter activity,[3]; [5],1.38
same,NF-kB SEAP reporter activity,[3]; [6],1.51
Cc1ccc(/C=N/NC(=O)c2ccccc2Oc2ccccc2)o1,NF-kB SEAP reporter activity,[2]; [7],0.972
same,NF-kB SEAP reporter activity,[2]; [8],1.09
O=C(N/N=C/c1ccc([N+](=O)[O-])o1)c1ccc(O)cc1,NF-kB SEAP reporter activity,"[2]; cytotoxicity flag (confluency mask): cytotoxic (confluency <70% of control), agonist: Imiquimod (TLR7) […]",2.58
same,NF-kB SEAP reporter activity,"[2]; cytotoxicity flag (confluency mask): cytotoxic (confluency <70% of control), agonist: MPLA (TLR4) […]",2.03
O=C1CN(/N=C/c2ccc([N+](=O)[O-])o2)C(=O)N1,NF-kB SEAP reporter activity,[2]; [7],0.924
same,NF-kB SEAP reporter activity,[2]; [8],0.948
O=C(N/N=C/c1ccc([N+](=O)[O-])o1)c1ccc(O)cc1 (library stock concentration (final ~1000-fold dilution): 10 mM),NF-kB SEAP reporter activity,[1]; agonist: LPS (TLR4) 0.1 ug/mL,3.8
same,NF-kB SEAP reporter activity,[1]; [4],1.64
same,NF-kB SEAP reporter activity,[1]; [5],1.38
same,NF-kB SEAP reporter activity,[1]; [6],1.55
O=C1CN(/N=C/c2ccc([N+](=O)[O-])o2)C(=O)N1 (library stock concentration (final ~1000-fold dilution): 10 mM),NF-kB SEAP reporter activity,[3]; agonist: LPS (TLR4) 0.1 ug/mL,1.09
same,NF-kB SEAP reporter activity,[3]; [4],0.855
same,NF-kB SEAP reporter activity,[3]; [5],1.1
same,NF-kB SEAP reporter activity,[3]; [6],1.11
Cc1ccc(/C=N/NC(=O)c2ccccc2Oc2ccccc2)o1 (library stock concentration (final ~1000-fold dilution): 10 mM),NF-kB SEAP reporter activity,[3]; agonist: LPS (TLR4) 0.1 ug/mL,1.08
same,NF-kB SEAP reporter activity,[3]; [4],0.922
same,NF-kB SEAP reporter activity,[3]; [5],0.955
same,NF-kB SEAP reporter activity,[3]; [6],1.31
COC1/C=C\C=C(/C)C(=O)NC2=CC(=O)C(NCCN(C)C)=C(CC(C)CC(OC)C(O)C(C)/C=C(\C)C1OC(N)=O)C2=O.Cl (centres undefined),NF-kB SEAP reporter activity,[2]; [7],0.497
same,NF-kB SEAP reporter activity,[2]; [8],0.345
COC1/C=C\C=C(/C)C(=O)NC2=CC(=O)C(NCCN(C)C)=C(CC(C)CC(OC)C(O)C(C)/C=C(\C)C1OC(N)=O)C2=O.Cl (centres undefined) (library stock concentration (final ~1000-fold dilution): 10 mM),NF-kB SEAP reporter activity,[3]; agonist: LPS (TLR4) 0.1 ug/mL,0.267
same,NF-kB SEAP reporter activity,[3]; [4],0.313
same,NF-kB SEAP reporter activity,[3]; [5],0.154
same,NF-kB SEAP reporter activity,[3]; [6],0.199
